Screening results (PubChem)
PP1 counter: blocks human PP1-alpha phosphatase, a PP5 counter-screen; purified PP1alpha, OMFP fluorescence; P62136; 320,000 compounds, 0.9% hits; inhibition, % at 6.7 µM; AID 2235;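 active = inhibition above the mean inhibition of all tested compounds plus 3 SD, computed separately for each screening campaign, cut at about 15% in these data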
PP5 inh: PP5 (human) phosphatase inhibition; inhibition, % at 6.7 µM; purified PP5c, OMFP substrate fluorescence; 320,000 compounds, 0.18% hits; P53041; AID 1987;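 active = inhibition above the campaign's mean inhibition across all tested compounds plus 3 SD, cut at about 9.5% in these data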;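 note: 0% = DMSO only and 100% = 100 µM cantharidin control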
Cardio protect: myocardial damage modulation in H9c2 cells; AID 588492; H9c2 cardiomyocytes, H2O2 injury protection, ATPLite, 2 h; protection from H2O2 cell death, % at 20 µM; 360,000 compounds, 0.63% hits;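 active = compounds giving at least 50% protection of heart cells from peroxide-induced death in the single-dose screen, raw or plate-pattern-corrected value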;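 note: 0% = DMSO wells with peroxide and 100% = DMSO wells without peroxide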
ATG4B inh: blocks human ATG4B protease cleavage of LC3 substrate; 340,000 compounds, 0.51% hits; inhibition, % at 8.33 µM; ATG4B cleavage of LC3-PLA2, NBD-HPC fluorescence, 1 h; Q9Y4P1; in the data active = inhibition above about 40%
Target sequence (Q9Y4P1 whole entry, looked up): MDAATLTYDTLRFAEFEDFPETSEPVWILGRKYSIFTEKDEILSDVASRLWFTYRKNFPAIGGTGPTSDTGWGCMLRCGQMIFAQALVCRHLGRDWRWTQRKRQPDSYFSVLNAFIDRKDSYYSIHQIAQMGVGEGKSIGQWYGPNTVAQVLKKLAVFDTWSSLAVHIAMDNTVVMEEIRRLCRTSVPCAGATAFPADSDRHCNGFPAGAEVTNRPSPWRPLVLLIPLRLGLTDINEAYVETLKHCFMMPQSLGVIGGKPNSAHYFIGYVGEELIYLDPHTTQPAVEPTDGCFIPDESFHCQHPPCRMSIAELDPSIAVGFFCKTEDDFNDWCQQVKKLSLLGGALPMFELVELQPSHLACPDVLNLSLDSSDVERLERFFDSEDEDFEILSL
ATG4B confirm: ATG4B (human) inhibition, single-dose confirmed; shares compounds with ATG4B inh; ATG4B protease fluorescent substrate cleavage assay; inhibition, % at 8.33 µM; 320 compounds, 92% hits; AID 504757; in the data active = inhibition above about 39%
PLA2 counter: counter-screen for ATG4B inhibitors: human phospholipase A2; purified PLA2, NBD-C6-HPC fluorescence, 45 min; 1,600 compounds, 66% hits; inhibition, % at 8.33 µM; shares compounds with ATG4B inh; in the data active = inhibition above about 50%
Target sequence (P04054 whole entry, looked up): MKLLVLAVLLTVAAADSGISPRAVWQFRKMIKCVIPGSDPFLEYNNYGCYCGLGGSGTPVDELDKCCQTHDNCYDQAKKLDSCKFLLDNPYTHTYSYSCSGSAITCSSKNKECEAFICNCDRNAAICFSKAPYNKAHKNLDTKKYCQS
Numbers without * were called inactive; · = not tested or not shown. The list is not random: actives were taken first. Their share in the collection is about 1.9%.

SMILES	PP1 counter	PP5 inh	Cardio protect	ATG4B inh	PLA2 counter	others
O=C(Nc1ccccc1C(=O)NCc1ccco1)c1ccco1	-1.3	1.8	6.7	1.4	·
CCC(=O)c1ccccc1OCCCN1CCC(Cc2ccccc2)CC1	-1.1	-0.8	-15.7	26.1	·
CCOC(=O)CCC(=O)Nc1ccc(S(=O)(=O)Nc2cc(OC)nc(OC)n2)cc1	1.6	0.9	1.6	-7.7	·
CC(C)(C)c1ccc(OC(=O)c2ccccc2)cc1	-0.4	0.0	-7.7	67.5*	64.3*
Cn1nccc1C(=O)N/N=C/c1c(O)ccc2ccccc12	2.0	1.9	38.9	-12.7	·
c1ccc(OCc2nnnn2-c2ccccc2)cc1	0.1	-1.3	-3.2	42.1*	-2.4
CC(=O)c1c(C)n(-c2ccccc2)c2ccc(OCC(N)=O)cc12	0.8	1.7	-4.4	46.8*	52.1*
CC#CC(=O)N1CCC(CCc2ccccc2)(C(=O)OCC)CC1	-0.3	-1.1	-6.1	48.6*	-1.6
COc1ccc(S(=O)(=O)N2CCCCC2)cc1NC(=S)Nc1cccc(Cl)c1C	0.9	1.6	2.2	71.4*	73.0*
CC(C)Cn1c(SC(C)C(=O)Nc2ccc3c(c2)OCCO3)nc2ccccc2c1=O (centres undefined)	·	·	-6.0	49.4*	55.1*
CCn1c(SCc2ccccc2Cl)nc2nc3c(cc2c1=O)CCCC3	·	·	16.4	40.5*	27.3	ATG4B confirm=66.1*
c1ccc(CCNc2nc(-c3cccnc3)cs2)cc1	1.0	0.9	-5.2	-12.6	·
CN1CCC(=NNC(=O)CN(c2ccc([N+](=O)[O-])cc2)S(=O)(=O)c2ccccc2)CC1	0.6	0.3	-7.4	4.6	·
CCC(=O)NC(c1ccc(C)cc1)c1ccc2cccnc2c1O (centres undefined)	1.0	0.4	45.3	5.2	·
Cc1ccccc1C(=O)Nc1sc2c(c1C(=O)O)CCC2	0.0	-4.8	2.0	52.5*	49.4
CCCCn1c(=O)c2ccccc2c2ccccc2c1=O	-1.0	1.3	10.3	63.9*	75.0*
O=C(O)C1=NN(c2ccccc2)C(=O)CC1	10.2	3.0	0.7	7.3	·
O=C(Cc1ccccc1)N/N=C/c1ccc(-c2ccc([N+](=O)[O-])cc2)o1	5.3	1.4	-5.2	-3.6	·
COc1c(C)cc(Br)cc1C(=O)Nc1ccc(C)cc1[N+](=O)[O-]	-2.6	1.7	-4.3	42.0*	-18.6
CCN(CC)c1ccc(N2C(=O)CSC2=S)cc1	5.1	3.2	-5.8	66.1*	63.3*
O=C1[C@H](Cc2ccccc2)NCC=CC[C@H](c2ccc(Cl)cc2)N1Cc1ccc(Cl)cc1	·	·	-5.1	45.5*	80.5*
COc1cc(/C=C/C(=O)OCC(=O)NC(=O)C2COc3ccccc3O2)ccc1OC(F)F (centres undefined)	·	·	6.2	-4.4	·
Cc1cc(C)cc(N2C(=O)CN(Cc3sccc3C)C2=S)c1	4.8	2.4	-1.5	94.3*	93.8*
CCc1ccc(N2C(=O)CN(Cc3sccc3C)C2=S)cc1	1.1	-0.1	-11.5	92.1*	97.7*
Cc1cccc(-n2cnc3cc(C(=O)N4CCc5ccccc54)ccc32)c1	-6.4	2.3	7.2	62.3*	63.7*
SMILES	PP1 counter	PP5 inh	Cardio protect	ATG4B inh	PLA2 counter	others
COc1cnc(SCc2c(Cl)cccc2Cl)nc1Cl	2.0	2.6	-9.3	50.2*	34.5	ATG4B confirm=59.4*
O=C(/C=C1\NC2(CCCC2)Cc2ccccc21)C(=O)N/N=C/c1ccccc1O	13.4	-2.6	79.7*	44.4*	46.6
CN1CCN(C(=O)c2ccc(NS(=O)(=O)c3cccc([N+](=O)[O-])c3)cc2)CC1	·	·	2.0	-6.9	·
Cc1ccsc1CN1CC(=O)N(c2c(C)cccc2C)C1=S	1.4	1.8	-7.6	85.2*	93.3*
COc1ccc(CCNC(=O)CN2C(=O)NC(Cc3c[nH]c4ccccc34)C2=O)cc1 (centres undefined)	-4.2	2.3	0.6	-1.4	·
O=C(NC(=S)Nc1sc2c(c1C(=O)O)CCCC2)c1ccccc1	1.8	-1.0	8.8	52.4*	61.9*
O=C(NC1CCSc2ccccc21)c1ccc(C(F)(F)F)cc1 (centres undefined)	-0.9	0.4	-15.8	3.5	·
COCCN(C(=O)CSc1nnc(-c2ccc(C)cc2)n1N)c1c(N)n(Cc2ccccc2)c(=O)[nH]c1=O	-15.1	-5.5	10.0	-7.3	·
CC(C)(C)c1cc(-c2csc(Nc3ccccc3)[n+]2Cc2ccc(C(=O)O)cc2)cc(C(C)(C)C)c1O	1.5	0.3	-7.9	45.8*	55.9*
CCC1Nc2ncnc(N3CCc4ccccc4C3)c2N(Cc2ccc(Cl)cc2)C1=O (centres undefined)	·	·	-0.2	6.3	·
N#Cc1cccc(C(=O)Nc2cccc(S(=O)(=O)N3CCCC3)c2)c1	0.4	2.8	-1.7	-1.7	·
COc1ccccc1CC(=O)N1CCC(CCC(=O)NC2CC2)CC1	-3.2	0.4	0.1	-6.6	·
CCOC(=O)c1cn(Cc2c(C)c(C)c(C)c(C)c2C)nn1	-0.4	2.3	-6.0	61.0*	58.8*
COc1cc(NS(=O)(=O)c2ccc(NC(=S)NC(=O)/C=C/c3ccc(OC)c(OC)c3)cc2)ncn1	0.4	-0.5	-3.7	-6.6	·
Cc1cccc(NC(=O)CN2C(=O)N/C(=C/c3cc(C)n(C(C)C)c3C)C2=O)c1	-0.7	2.6	3.8	-3.4	·
O=C1[C@H](Cc2ccccc2)NCC=CC[C@H](c2ccc(Cl)cc2)N1Cc1ccccc1	·	·	7.7	56.6*	69.6*
O=C1CCCC2=C1C(c1ccncc1)c1c(nc(SCc3ccccc3Cl)[nH]c1=O)N2 (centres undefined)	3.6	6.1	13.6	76.8*	81.0*
CCOC(CCn1c(SCc2ccc([N+](=O)[O-])cc2)nc2ccccc2c1=O)OCC	7.5	0.6	10.8	16.1	·
O=C(COC(=O)c1ccc2ccccc2c1)NCc1ccccc1	·	·	-1.8	·	·
Oc1ccc(N=Nc2nc(-c3ccccc3)c(-c3ccccc3)[nH]2)cc1	3.0	6.1	29.2	48.1*	39.6	ATG4B confirm=67.5*
Cc1ccccc1-c1nsc(SCC(=O)NCc2ccc3c(c2)OCO3)n1	0.2	3.6	-0.2	41.5*	-4.6
Cc1ccc(Cl)cc1NC(=O)C1CC1c1ccccc1 (centres undefined)	1.7	1.4	-7.8	1.4	·
Cc1cc(C(O)c2ncc(-c3ccccc3F)[nH]2)ccc1F (centres undefined)	·	·	-9.8	·	·
C/C=C/c1ccc(OCCOc2cc(C=O)ccc2OC)c(OC)c1	0.5	2.8	-4.3	46.8*	48.2
COc1ccc(N(C(=O)c2ccncc2)S(=O)(=O)c2cccc([N+](=O)[O-])c2)cc1	5.1	0.1	2.2	-1.4	·
COc1ccccc1CN1CC(C(=O)NCc2cc(C(C)C)no2)CCC1=O (centres undefined)	-3.0	0.5	0.5	-1.8	·
COc1ccc(-c2cn(Cc3ccc(C(N)=O)cc3)c(-c3ccncc3)n2)cc1	2.2	2.5	-10.3	-4.8	·
